This passage reports outcome, Potency and activity results from PubChem BioAssay (NCATS).

A short description of assay [1]: NCATS anti-infectives library activity on HEK293 viability as a counter-qHTS vs the C. elegans viability qHTS (AID 1745854).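 Also: HEK293 cells exposed to compounds for 24 hr before the viability read; % is scaled to controls: 0 for no effect and ±100 for the full control effect.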 A digest of the protocol: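 Compound titrations (final up to 41.7 uM) were incubated with HEK293 cells for 24 hr at 37C under 5% CO2. Viable cells were quantified with CellTiter-Glo after 10 min at ambient temperature.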
A general note: In qHTS, concentration-response curves come from the screen itself.

In assay [2] the target is Phospholipid hydroperoxide glutathione peroxidase GPX4 (Homo sapiens) (UniProt P36969). Briefly: Primary qHTS Assay for Inhibitors of Recombinant Selenoprotein Glutathione Peroxidase 4 (GPX4) (AID 1845192). Also: nearly all actives have a fitted effect of over 65% in size. A digest of the protocol: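 Steps: GPX4 plus compound, 30 min RT; add GR/GSH/NADPH master mix; start with cumene hydroperoxide; read 340/450 nm fluorescence at 0 and 15 min. Finals were 200 nM GPX4, 1 mM GSH, 0.5 mM CHP, 0.5 mM NADPH, 100 nM GR.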

Assay [3] in a line: Quantitative High-Throughput drug screen in 47 multiple myeloma cell lines against the NCATS MIPE library collection: FR4_PLB cell viability assay (AID 1918924; also: nearly all actives have a fitted effect of over 35% in size; also: potency is read from the fitted curve at half-maximal effect). A digest of the protocol:
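Steps: seed 500 cells per well; pin-transfer MIPE 4.0 library; incubate 48 h at 37C, 5% CO2, humidified; add CellTiter-Glo, 5 min room temperature; read luminescence.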

Assay [4] can be described thus: Quantitative High-Throughput drug screen in 47 multiple myeloma cell lines against the NCATS MIPE library collection: EJM_DSMZ cell viability assay (AID 1918926; also: nearly all actives have a fitted effect of over 30% in size; also: potency is read from the fitted curve at half-maximal effect). A digest of the protocol: (§1)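 qHTS of the MIPE 4.0 collection: 500 myeloma cells/well, 48 h drug exposure at 37C in 5% CO2, then CellTiter-Glo for 5 min at room temperature before luminescence reading.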
Assay [5] has as its target Glutathione peroxidase 1 (Homo sapiens) (UniProt P07203). Put plainly: Primary qHTS Assay for Inhibitors of Recombinant Selenoprotein Glutathione Peroxidase 1 (GPX1) (AID 1845191). Also: nearly all actives have a fitted effect of over 65% in size. A digest of the protocol:
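GR-coupled readout: NADPH consumption tracked by fluorescence, ex 340/em 450 nm, at t=0 and after 15 min at RT. Final mix 10 nM GPX1, 1 mM GSH, 0.5 mM CHP, 0.5 mM NADPH, 100 nM GR, 0.01% BSA, following 30 min enzyme–compound preincubation.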

Assay [6] concerns the target Nicotinamide N-methyltransferase (Homo sapiens) (UniProt P40261). Put plainly: Confirmatory Screen for Target Class Profiling of Small Molecule Inhibitors of Methyltransferases (AID 1745852). To be noted: MTase-Glo luminescence, SAH detection, recombinant enzyme; measured here: NNMT max response; stronger effect = lower value.
In assay [7] the target is Phenylethanolamine N-methyltransferase (Homo sapiens) (UniProt P11086). Described as above. To be noted: MTase-Glo luminescence, SAH detection, recombinant enzyme; measured here: PNMT max response; stronger effect = lower value.
The target of assay [8] is Luciferin 4-monooxygenase (Photinus pyralis) (UniProt P08659). Briefly: Primary firefly luciferase (FLuc) qHTS assay for identification of artifact compounds. (AID 1845220). Also: nearly all actives have a fitted effect of over 60% in size. A digest of the protocol: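 Enzymatic FLuc inhibition assay: compounds pre-exposed to luciferin/ATP (10 uM each) for 15 min, then purified P. pyralis enzyme at 10 nM added. Read-out: luminescence at 5 min.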

Assay [9] concerns Nanoluciferase (engineered Oplophorus gracilirostris luciferase). Briefly: Primary Nanoluciferase (NLuc) qHTS assay for identification of artifact compounds. (AID 1845222).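 Also: NLuc secreted into diluted conditioned medium of S16 cells; series mostly up to about 54 µM; 0% = DMSO and -100% = no enzyme.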 A digest of the protocol:
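S16 cell supernatant NLuc, 1:55; cpds qHTS; 15 min RT dark; Nano-Glo substrate 1:100, 5 min; luminescence; Hill fit of % inhibition.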

Assay [10] in a line: Primary redox qHTS assay for identification of artifact compounds. (AID 1845223).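 Also: 0% = DMSO and 100% = reference compound.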 A digest of the protocol:
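Redox-cycling detection via DTT (250 uM final) oxidation coupled to Amplex Red (25 uM)/HRP (250 mU/mL) in HBSS. 15 min preincubation plus 30 min after DTT, room temperature. Ex/Em 525/598 nm; 4-parameter Hill fit against DMSO and 10 uM DA3003.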

Assay [11] is described as follows: Viability counterscreen for antagonist of constitutive androstane receptor (CAR) against the NCATS DSHEA and TCM libraries (AID 1794837).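 Also: compound exposure lasted 24 h before viability reading; 0% is about no effect.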 A digest of the protocol:
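Cells: HepG2 line carrying CYP2B6 reporter and hCAR, seeded and attached 5 h. Then pin-transferred test substances plus agonist CITCO at 48 uM final; 24 h incubation; fluorogenic viability reagent, 1 h.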
On the technique in general: The purpose of a counterscreen is to sort out artefacts and off-target activity.

A short description of assay [12]: Viability counterscreen for agonist of constitutive androstane receptor (CAR) against the NCATS DSHEA and TCM libraries (AID 1794838).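 Also: HepG2 cells with CYP2B6 reporter and hCAR plus 0.75 µM PK11195 antagonist; 0% is about no effect.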 A digest of the protocol:
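Cell health was measured as CellTiter-Fluor signal in HepG2-CYP2B6-hCAR cells treated for 24 h with substances alongside the hCAR antagonist PK11195 (0.75 uM final).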

The target of assay [13] is Nuclear receptor subfamily 1 group I member 3 (Homo sapiens) (UniProt Q14994). Put plainly: Primary qHTS for agonist of constitutive androstane receptor (CAR) against the NCATS DSHEA and TCM libraries (AID 1794839).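 Also: HepG2 cells expressing human CAR with a CYP2B6 reporter plus PK11195 antagonist; luciferase reporter luminescence read with ONE-Glo; 0% is about no effect.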 A digest of the protocol:
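qHTS, agonist mode: HepG2-CYP2B6-hCAR, 2,500 cells/well, 5 h attach; cpds + PK11195 0.75 µM final; 24 h, 37 °C, 5% CO2. Readouts: CellTiter-Fluor (405/540 nm), then ONE-Glo luminescence.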

Assay [14] in a line: HepG2 viability counterscreen (readout 2: ATP content) against the NCATS DSHEA and TCM libraries (AID 1794840). Also: 0% is about no effect. A digest of the protocol: (§2)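 Same wells read twice: first fluorescence from cleaved GF-AFC substrate (25 uM final, 30 min, 37C) for live-cell protease, then CellTiter-Glo luminescence after 30 min at room temperature for ATP. HepG2 cells were exposed ~24 h to substances.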

Assay [15] can be described thus: HepG2 viability counterscreen (readout 1: protease activity) against the NCATS DSHEA and TCM libraries (AID 1794841).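 Also: cells exposed to compounds for about 24 h before the protease read; 0% is about no effect.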 A digest of the protocol: as §2
Assay [16] addresses Metallo-beta-lactamase type 2 (Klebsiella pneumoniae) (UniProt C7C422). Put plainly: qHTS to identify inhibitors of the New Delhi Metallo-beta-lactamase (NDM): assay validation screen against the NCATS LOPAC Collection (AID 1794843).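 Also: nitrocefin turnover by NDM-1 measured as 485 nm absorbance at plateau; series mostly up to about 38 µM; % is scaled to controls: 0 for no effect and ±100 for the full control effect.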 A digest of the protocol: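 NDM-1 at 2 nM final in 50 mM HEPES pH 7.0, 1 uM ZnSO4, 0.01% Tween20, preincubated with LOPAC compounds pinned in DMSO; 50 uM nitrocefin (stock) added. Hydrolysis read as absorbance at 485 nm in the plateau phase.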

The nature of assay [17]: Quantitative High-Throughput drug screen in 47 multiple myeloma cell lines against the NCATS MIPE library collection: AMO1_DSMZ cell viability assay (AID 1918927; also: nearly all actives have a fitted effect of over 30% in size; also: potency is read from the fitted curve at half-maximal effect). A digest of the protocol: as §1
A short description of assay [18]: Quantitative High-Throughput drug screen in 47 multiple myeloma cell lines against the NCATS MIPE library collection: Delta47_JCRB cell viability assay (AID 1918925; also: nearly all actives have a fitted effect of over 45% in size; also: potency is read from the fitted curve at half-maximal effect). A digest of the protocol: as §1
The nature of assay [19]: NCATS anti-infectives library activity on the primary C. elegans qHTS viability assay (AID 1745855; calls by dose curve). A digest of the protocol:
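Titration-based screen in worms: eggs hatched overnight in M9, L1 larvae fed TOP10 capsules in S medium with compound, incubated 21 °C for 7 days; fluorescent objects gated by size and intensity at days 0, 3 and 7.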

The structures appear in SMILES notation. Records with an inconclusive call do not appear. The source made the active and inactive calls. Unless noted, calls follow the shape of the dose curve; as a rule, active = well fitted curve in the direction sought with a large enough effect; inconclusive = small, poorly fitted or top-dose-only effect, or another doubt; inactive = no such curve, though single readings can be large; an effect the other way counts as inactive or inconclusive.

Chain of Glutathione peroxidase 1 (Homo sapiens) (P07203 whole entry, looked up): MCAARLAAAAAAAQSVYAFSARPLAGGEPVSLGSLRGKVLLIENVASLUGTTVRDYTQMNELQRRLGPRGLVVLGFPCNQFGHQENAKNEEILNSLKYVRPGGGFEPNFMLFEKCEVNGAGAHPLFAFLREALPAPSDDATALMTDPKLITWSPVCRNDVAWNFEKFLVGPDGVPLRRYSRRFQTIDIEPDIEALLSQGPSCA
Chain of Phospholipid hydroperoxide glutathione peroxidase GPX4 (Homo sapiens) (P36969 whole entry, looked up): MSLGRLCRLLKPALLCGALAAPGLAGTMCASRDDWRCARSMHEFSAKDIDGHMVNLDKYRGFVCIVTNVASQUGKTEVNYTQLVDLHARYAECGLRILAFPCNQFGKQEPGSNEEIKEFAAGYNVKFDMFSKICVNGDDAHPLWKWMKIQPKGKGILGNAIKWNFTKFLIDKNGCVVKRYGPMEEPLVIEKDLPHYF
Chain of Nicotinamide N-methyltransferase (Homo sapiens) (P40261 whole entry, looked up): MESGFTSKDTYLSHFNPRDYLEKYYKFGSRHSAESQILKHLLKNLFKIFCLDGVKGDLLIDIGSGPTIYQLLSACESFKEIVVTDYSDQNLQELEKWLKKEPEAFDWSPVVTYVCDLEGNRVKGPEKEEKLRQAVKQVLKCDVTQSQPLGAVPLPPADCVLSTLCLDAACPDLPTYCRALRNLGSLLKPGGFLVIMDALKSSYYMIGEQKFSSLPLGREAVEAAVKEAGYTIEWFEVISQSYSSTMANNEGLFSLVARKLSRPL
Chain of Metallo-beta-lactamase type 2 (Klebsiella pneumoniae) (C7C422 whole entry, looked up): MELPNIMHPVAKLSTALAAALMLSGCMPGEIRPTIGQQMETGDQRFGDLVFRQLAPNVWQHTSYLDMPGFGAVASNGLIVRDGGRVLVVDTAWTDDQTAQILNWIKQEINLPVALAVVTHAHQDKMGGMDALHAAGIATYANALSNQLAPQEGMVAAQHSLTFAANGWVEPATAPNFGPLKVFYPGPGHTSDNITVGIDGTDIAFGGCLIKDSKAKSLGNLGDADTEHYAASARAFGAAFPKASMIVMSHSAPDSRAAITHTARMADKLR
Chain of Phenylethanolamine N-methyltransferase (Homo sapiens) (P11086 whole entry, looked up): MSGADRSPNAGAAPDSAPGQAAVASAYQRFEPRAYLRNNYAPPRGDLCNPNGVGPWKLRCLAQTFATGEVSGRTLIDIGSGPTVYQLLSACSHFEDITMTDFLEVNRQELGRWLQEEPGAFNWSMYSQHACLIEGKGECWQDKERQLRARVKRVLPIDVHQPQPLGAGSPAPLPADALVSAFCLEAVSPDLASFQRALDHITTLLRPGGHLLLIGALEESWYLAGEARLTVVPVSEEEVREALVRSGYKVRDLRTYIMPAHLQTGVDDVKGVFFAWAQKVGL
Chain of Nuclear receptor subfamily 1 group I member 3 (Homo sapiens) (Q14994 whole entry, looked up): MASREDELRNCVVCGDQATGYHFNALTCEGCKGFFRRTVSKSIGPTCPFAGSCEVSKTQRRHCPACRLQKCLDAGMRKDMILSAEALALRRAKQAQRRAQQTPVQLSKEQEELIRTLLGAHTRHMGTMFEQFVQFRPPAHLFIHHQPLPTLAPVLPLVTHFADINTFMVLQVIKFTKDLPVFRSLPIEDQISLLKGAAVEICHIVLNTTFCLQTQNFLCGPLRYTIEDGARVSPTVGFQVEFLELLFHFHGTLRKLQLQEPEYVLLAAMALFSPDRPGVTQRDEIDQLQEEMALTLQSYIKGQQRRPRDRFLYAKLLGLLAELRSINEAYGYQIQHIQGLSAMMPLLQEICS

Regarding `CNC(=O)c1ccc(N2C(=S)N(c3ccc(C#N)c(C(F)(F)F)c3)C(=O)C2(C)C)cc1F`, the outcome in assay [1] is “inactive”. Besides, the Potency entry in assay [2], in [3] and in assay [4] was “inactive” in each case.

As to `NC(=O)c1ccc(I)c([N+](=O)[O-])c1`, the outcome in [1] is “inactive”. The Potency entry in [5], in assay [2], in assay [3] and in [4] was “inactive” in each case.

As to `CCCS(=O)(=O)Nc1ccc(F)c(C(=O)c2c[nH]c3ncc(-c4ccc(Cl)cc4)cc23)c1F`, the results for the activity in assay [6] and in assay [7] were -26% and -12.4%, respectively. Also, the Potency entry in assay [5], in assay [2] and in [8] was “inactive” in each case. The outcome in [9] and in assay [10] was “inactive” each time.

On to `NC(=O)c1cnccn1`, for which the outcome in [11], in assay [12], in assay [13], in assay [14], in assay [15] and in assay [16] was “inactive” throughout. Also, the Potency entry in [5], in [2], in assay [3], in [4] and in assay [17] was “inactive” throughout.

`COc1cc2c(cc1OC)CN(CCc1ccc(NC(=O)c3cccc4c(=O)c5cccc(OC)c5[nH]c34)cc1)CC2`: the activity in assay [6] was -75.2%; in assay [7], -10.7%. Moreover, the outcome in assay [1] and in assay [9] was “inactive” in each case. Further, the Potency entry in [5], in [2] and in assay [8] was “inactive” in each case.

On to `NC[C@H](O)c1ccc(O)c(O)c1`, for which the activity came to 2.1% in [6] and 21.8% in assay [7]. Also, the outcome in assay [16] is “inactive”. Moreover, the Potency result in assay [5], in [2], in assay [4] and in assay [17] was “inactive” each time.

As for `NCCc1ccc(O)c(O)c1`, in assay [16], the outcome was “inactive”. Further, the Potency result in assay [5] and in assay [2] was “inactive” throughout.

Take `Cc1ccccc1C(OCCN(C)C)c1ccccc1` (stereo not drawn): the activity in assay [6] is -5.32%; in [7], -1.88%. The outcome in [16] is “inactive”. The Potency result in assay [2], in [3], in assay [4] and in assay [17] was “inactive” each time.

For the compound `CCCc1nc2c(C)cc(-c3nc4ccccc4n3C)cc2n1Cc1ccc(-c2ccccc2C(=O)O)cc1`, the outcome in [1] is “inactive”. Besides, the Potency entry in [5], in assay [2], in assay [18], in assay [4] and in assay [17] was “inactive” throughout.

In the case of `C[C@]1(c2nc3c(C(N)=O)cccc3[nH]2)CCCN1`, the outcome in assay [1] was “inactive”. In addition, the Potency entry in assay [2], in [3] and in assay [4] was “inactive” throughout.

For `CO[C@@H]1[C@H](N(C)C(=O)c2ccccc2)C[C@H]2O[C@]1(C)n1c3ccccc3c3c4c(c5c6ccccc6n2c5c31)C(=O)NC4`, the Potency result in assay [19] and in assay [3] was “inactive” in each case. The values for the Potency in assay [18] and in assay [17] were 1050 nM (active) and 833 nM (active), respectively.

Take `C#Cc1cccc(Nc2ncnc3cc(OCCOC)c(OCCOC)cc23)c1`: the Potency result in assay [19], in assay [5], in [2] and in assay [8] was “inactive” throughout. Moreover, the outcome in [9] and in [10] was “inactive” throughout. For the same compound, the Potency in [3] was 16600 nM (active); in assay [18] it was 4180 nM (active); in [4], 6620 nM (active); in [17], 1050 nM (active).

As to `Cc1[nH]c(=O)c(C#N)cc1-c1ccc2nccn2c1`, the activity in assay [6] is -3.4%; in [7], 4.35%. Also, the outcome in assay [16] was “inactive”. Besides, the Potency entry in assay [5], in assay [2], in assay [3], in [18] and in assay [4] was “inactive” in each case.
